# Test results taken from PubChem BioAssay (NCI).
# Where “and” joins values, the source holds several entries; their conditions need not be identical. Identical values can stand only once. Compounds without any hit were thinned out: in the full panel of roughly 83,000, 20% have a hit.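 Treatment: one concentration, 48 hours, 96-well format. Scoring: percent growth, with anything below 10 considered active.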 Values without a mark were called inactive. Calls of active or inactive are those of the source.
# How the values were obtained:
# Experiment in all cases: NCI-60 one-dose screen, 48 h (100 = growth as untreated, 0 = no growth, -100 = all killed)
# [1] = system: HCT-15 colon; settings: 10 µM
# [2] = system: HT29 colon; settings: 10 µM
# [3] = system: SNB-75 CNS; settings: 10 µM
# [4] = system: SNB-19 CNS; settings: 10 µM
# [5] = system: U251 CNS; settings: 10 µM
# [6] = system: PC-3 prostate; settings: 10 µM
# [7] = system: SK-MEL-5 melanoma; settings: 10 µM
# [8] = system: UACC-62 melanoma
# [9] = system: LOX IMVI melanoma; settings: 10 µM
# [10] = system: SK-MEL-28 melanoma; settings: 10 µM
# [11] = system: SK-MEL-2 melanoma; settings: 10 µM
# [12] = system: EKVX NSCLC; settings: 10 µM
# [13] = system: SN12C renal; settings: 10 µM
# [14] = system: UO-31 renal; settings: 10 µM
# [15] = system: TK-10 renal
# [16] = system: ACHN renal; settings: 10 µM
# [17] = system: CAKI-1 renal; settings: 10 µM
# [18] = system: A498 renal; settings: 10 µM
# [19] = system: CCRF-CEM leukemia; settings: 10 µM
# [20] = system: MOLT-4 leukemia; settings: 10 µM
smiles,measurement,setting,value
CCOC(=O)C(CCC(C)C)C(=O)OCC,growth,[1],104%
same,growth,[2],94.4%
same,growth,[3],94.6%
same,growth,[4],109%
same,growth,[5],101%
same,growth,[6],107%
same,growth,[7],102%
same,growth,[8]; 10 µM unless noted,101%
same,growth,[9],115%
same,growth,[10],107%
same,growth,[11],97.5%
same,growth,[12],99.3%
same,growth,[13],109%
same,growth,[14],84.7%
same,growth,[15]; 10 µM unless noted,86.8%
same,growth,[16],101%
same,growth,[17],100%
same,growth,[18],91.3%
same,growth,[19],99.9%
same,growth,[20],83.8%
O=[N+]([O-])c1ccc(N=Nc2ccccc2)cc1,growth,[1],100%
same,growth,[2],92.2%
same,growth,[3],88.5%
same,growth,[4],96.7%
same,growth,[5],90.5%
same,growth,[6],83.5%
same,growth,[7],99%
same,growth,[8]; 10 µM unless noted,91.4%
same,growth,[9],92%
same,growth,[10],99.3%
same,growth,[11],94.3%
same,growth,[12],106%
same,growth,[13],94.3%
same,growth,[14],65.7%
same,growth,[15]; 10 µM unless noted,92.2%
same,growth,[16],96.2%
same,growth,[17],92.8%
same,growth,[18],89.8%
same,growth,[19],38.7%
same,growth,[20],79.1%
O=C(O)c1cccc([N+](=O)[O-])c1,growth,[1],108%
same,growth,[2],111%
same,growth,[3],94.3%
same,growth,[4],106%
same,growth,[5],95.7%
same,growth,[6],93.1%
same,growth,[7],107%
same,growth,[8]; 10 µM unless noted,101%
same,growth,[9],99.2%
same,growth,[10],112%
same,growth,[11],112%
same,growth,[12],114%
same,growth,[13],103%
same,growth,[14],89.6%
same,growth,[15]; 10 µM unless noted,110%
same,growth,[16],114%
same,growth,[17],100%
same,growth,[18],102%
same,growth,[19],112%
same,growth,[20],101%
O=c1[nH][nH]c(=O)c2cc([N+](=O)[O-])ccc12,growth,[1],121%
same,growth,[2],103%
same,growth,[3],83.4%
same,growth,[4],108%
same,growth,[5],101%
same,growth,[6],104%
same,growth,[7],101%
same,growth,[8]; 10 µM unless noted,112%
same,growth,[9],94.8%
same,growth,[10],115%
same,growth,[11],103%
same,growth,[12],106%
same,growth,[13],108%
same,growth,[14],85.7%
same,growth,[15]; 10 µM unless noted,104%
same,growth,[16],107%
same,growth,[17],96.8%
same,growth,[18],117%
same,growth,[19],100%
same,growth,[20],100%
CCOc1ccc(Br)cc1/C=N\N=C\c1cc(Br)ccc1OCC,growth,[1],109%
same,growth,[2],107%
same,growth,[3],98.5%
same,growth,[4],117%
same,growth,[5],103%
same,growth,[6],93.8%
same,growth,[7],109%
same,growth,[8]; 10 µM unless noted,104%
same,growth,[9],105%
same,growth,[10],115%
same,growth,[11],109%
same,growth,[12],107%
same,growth,[13],102%
same,growth,[14],88.8%
same,growth,[15]; 10 µM unless noted,111%
same,growth,[16],104%
same,growth,[17],90.8%
same,growth,[18],141%
same,growth,[19],-3.92% (active)
same,growth,[20],102%
COS(=O)(=O)c1ccc(Br)cc1,growth,[1],104%
same,growth,[2],107%
same,growth,[3],89.4%
same,growth,[4],98.3%
same,growth,[5],89%
same,growth,[6],93.2%
same,growth,[7],104%
same,growth,[8]; 10 µM unless noted,85.5%
same,growth,[9],97.2%
same,growth,[10],98.4%
same,growth,[11],95%
same,growth,[12],106%
same,growth,[13],93.9%
same,growth,[14],86.2%
same,growth,[15]; 10 µM unless noted,97.5%
same,growth,[16],103%
same,growth,[17],115%
same,growth,[18],113%
same,growth,[19],127%
same,growth,[20],129%
S=C1CCCCCN1,growth,[1],100%
same,growth,[2],108%
same,growth,[3],89.1%
same,growth,[4],99.1%
same,growth,[5],111%
same,growth,[6],105%
same,growth,[7],107%
same,growth,[8]; 10 µM unless noted,100%
same,growth,[9],101%
same,growth,[10],105%
same,growth,[11],105%
same,growth,[12],98.1%
same,growth,[13],100%
same,growth,[14],82.5%
same,growth,[15]; 10 µM unless noted,109%
same,growth,[16],99.1%
same,growth,[17],93.9%
same,growth,[18],101%
same,growth,[19],107%
same,growth,[20],111%
C1CNC(C2=NCCN2)=N1,growth,[1],108%
same,growth,[2],102%
same,growth,[3],100%
same,growth,[4],112%
same,growth,[5],102%
same,growth,[6],98.8%
same,growth,[7],101%
same,growth,[8]; 10 µM unless noted,104%
same,growth,[9],98%
same,growth,[10],109%
same,growth,[11],116%
same,growth,[12],103%
same,growth,[13],102%
same,growth,[14],90.2%
same,growth,[15]; 10 µM unless noted,103%
same,growth,[16],109%
same,growth,[17],99.2%
same,growth,[18],108%
same,growth,[19],109%
same,growth,[20],96.4%
O=C(c1ccc(Cl)cc1)c1ccccc1Cl,growth,[1],95.8%
same,growth,[2],101%
same,growth,[3],100%
same,growth,[4],85.1%
same,growth,[5],98.3%
same,growth,[6],93.4%
same,growth,[7],94.5%
same,growth,[8]; 10 µM unless noted,87.7%
same,growth,[9],96.2%
same,growth,[10],129%
same,growth,[11],103%
same,growth,[12],96.9%
same,growth,[13],94.7%
same,growth,[14],72.2%
same,growth,[15]; 10 µM unless noted,90.9%
same,growth,[16],95%
same,growth,[17],88%
same,growth,[18],126%
same,growth,[19],90.5%
same,growth,[20],87.1%
c1ccc2c(N3CCCCC3)ncnc2c1,growth,[1],99.6%
same,growth,[2],76.2%
same,growth,[3],140%
same,growth,[4],99.4%
same,growth,[5],93%
same,growth,[6],87.3%
same,growth,[7],91.8%
same,growth,[8]; 10 µM unless noted,91.3%
same,growth,[9],92.8%
same,growth,[10],115%
same,growth,[11],92.6%
same,growth,[12],94%
same,growth,[13],91.1%
same,growth,[14],62.5%
same,growth,[15]; 10 µM unless noted,90.9%
same,growth,[16],81.9%
same,growth,[17],91%
same,growth,[18],106%
same,growth,[19],93.2%
same,growth,[20],91.2%
Nc1ccc(CC(=O)O)c(N)c1,growth,[1],106%
same,growth,[2],107%
same,growth,[3],93.1%
same,growth,[4],97%
same,growth,[5],101%
same,growth,[6],101%
same,growth,[7],99.2%
same,growth,[8]; 10 µM unless noted,93.3%
same,growth,[9],101%
same,growth,[10],101%
same,growth,[11],113%
same,growth,[12],101%
same,growth,[13],102%
same,growth,[14],89%
same,growth,[15]; 10 µM unless noted,105%
same,growth,[16],104%
same,growth,[17],89%
same,growth,[18],62.8%
same,growth,[19],-27.4% (active)
same,growth,[20],101%
CCCCC(CC)COC(C)=O (stereo not given),growth,[1],109%
same,growth,[2],111%
same,growth,[3],91.2%
same,growth,[4],106%
same,growth,[5],99.6%
same,growth,[6],97%
same,growth,[7],105%
same,growth,[8]; 10 µM unless noted,103%
same,growth,[9],97.4%
same,growth,[10],108%
same,growth,[11],106%
same,growth,[12],101%
same,growth,[13],101%
same,growth,[14],88.3%
same,growth,[15]; 10 µM unless noted,102%
same,growth,[16],106%
same,growth,[17],96.9%
same,growth,[18],86.3%
same,growth,[19],108%
same,growth,[20],105%
CC(=O)c1cc2c(cc1F)C(C)(C)CCC2(C)C,growth,[1],100%
same,growth,[2],106%
same,growth,[3],84.8%
same,growth,[4],102%
same,growth,[5],104%
same,growth,[6],95.6%
same,growth,[7],102%
same,growth,[8]; 10 µM unless noted,97.1%
same,growth,[9],96%
same,growth,[10],107%
same,growth,[11],104%
same,growth,[12],111%
same,growth,[13],98.5%
same,growth,[14],80%
same,growth,[15]; 10 µM unless noted,109%
same,growth,[16],91.9%
same,growth,[17],112%
same,growth,[18],92.6%
same,growth,[19],120%
same,growth,[20],89.1%
CCOc1ccccc1/C=N/Nc1nc2ccccc2o1,growth,[1],76.3%
same,growth,[2],110%
same,growth,[3],83.9%
same,growth,[4],100%
same,growth,[5],105%
same,growth,[6],85.8%
same,growth,[7],97.7%
same,growth,[8]; 10 µM unless noted,82.6%
same,growth,[9],94.1%
same,growth,[10],100%
same,growth,[11],91.3%
same,growth,[12],101%
same,growth,[13],92.2%
same,growth,[14],86.5%
same,growth,[15]; 10 µM unless noted,104%
same,growth,[16],103%
same,growth,[17],110%
same,growth,[18],92.1%
same,growth,[19],95.8%
same,growth,[20],81.7%
CCC(C)(O)c1ccc(C)cc1 (stereo not given),growth,[1],107%
same,growth,[2],107%
same,growth,[3],91.7%
same,growth,[4],97.8%
same,growth,[5],105%
same,growth,[6],99.6%
same,growth,[7],98.5%
same,growth,[8]; 10 µM unless noted,102%
same,growth,[9],106%
same,growth,[10],104%
same,growth,[11],98%
same,growth,[12],109%
same,growth,[13],102%
same,growth,[14],91.4%
same,growth,[15]; 10 µM unless noted,99.6%
same,growth,[16],108%
same,growth,[17],104%
same,growth,[18],96.9%
same,growth,[19],99.3%
same,growth,[20],95.6%
CC(=O)OCC1=CC2OC(=O)C3=COC(OC4OC(CO)C(O)C(O)C4O)C1C32 (stereo not given),growth,[1],112%
same,growth,[2],106%
same,growth,[3],104%
same,growth,[4],111%
same,growth,[5],101%
same,growth,[6],110%
same,growth,[7],104%
same,growth,[8]; 10 µM,102%
same,growth,[8]; 100 µM,77.3% and 98.7%
same,growth,[9],111%
same,growth,[11],138%
same,growth,[12],101%
same,growth,[13],101%
same,growth,[14],96.7%
same,growth,[15]; 10 µM,113%
same,growth,[15]; 100 µM,81% and 93.8%
same,growth,[16],111%
same,growth,[17],101%
same,growth,[19],104%
same,growth,[20],141%
